Source: the supplement of paper PMC6522484
Structures can show the parent of a compound that is named as a salt. ± gives the standard deviation of the averaged measurements.

Key:
DLD1 [1] = assay: cell viability (CellTiter-Glo) relative to plate median (fraction of plate median); higher = more viable cells; details: 5 µM; treatment time 24 h; reporter: 7TFP
Summary of the method: (§1)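 Cells were seeded in 384-well plates; these were colorectal cancer lines stably transduced with lentiviral 7TFP or TCF4/Wnt firefly luciferase reporters. After 24 h, library compounds went in at a final 5 µM, and exposure lasted 24 h. Parallel plates were then read for firefly luciferase or CellTiterGlo luminescence, each well normalised to its plate median, with two independent replicates averaged.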

HCT116 = assay: as above; details: 5 µM; treatment time 24 h; reporter: TCF4/Wnt
Summary of the method: as §1

SW480 [2] = assay: as above; details: 5 µM; treatment time 24 h; reporter: 7TFP
Summary of the method: as §1

DLD1 [3] = assay: TCF/Wnt firefly luciferase reporter signal relative to plate median (fraction of plate median); higher = higher Wnt reporter signal; details: 5 µM; treatment time 24 h; reporter: 7TFP
Summary of the method: as §1

SW480 [4] = assay: as above; details: 5 µM; treatment time 24 h; reporter: 7TFP
Summary of the method: as §1

SMILES | cell viability (DLD1 [1]) | cell viability (HCT116) | cell viability (SW480 [2]) | TCF/Wnt firefly luciferase reporter signal (DLD1 [3]) | TCF/Wnt firefly luciferase reporter signal (SW480 [4])
C=C(CC[C@@H](C(=O)O)[C@H]1CC[C@@]2(C)C3=C(CC[C@]12C)[C@@]1(C)CC[C@H](O)C(C)(C)[C@@H]1CC3)C(C)C [Eburicoic acid] | 0.994 ± 0.052 | 0.923 ± 0.15 | 1.01 ± 0.03 | 0.878 ± 0.023 | 0.983 ± 0.013
CCCCS(=N)(=O)CCC(N)C(=O)O (stereo not given) | 1.04 ± 0.021 | 0.948 ± 0.22 | 1.08 ± 0.014 | 1.05 ± 0.028 | 1.03 ± 0.11
CC12CC3CC(C)(C1)CC(N)(C3)C2 | 1.06 ± 0.16 | 1.05 ± 0.05 | 1.02 ± 0.014 | 1.04 ± 0.064 | 1.04 ± 0.064
Cc1ccccc1OCC(O)CO (stereo not given) | 0.958 ± 0.042 | 0.983 ± 0.0099 | 0.999 ± 0.03 | 1.02 ± 0.15 | 1.04 ± 0.014
COc1ccccc1OCCNCC(O)COc1cccc2[nH]c3ccccc3c12 (stereo not given) | 1.05 ± 0.22 | 1.06 ± 0.078 | 1.1 | 1.21 ± 0.085 | 1.075 ± 0.0071
CNCCC=C1c2ccccc2CCc2ccccc21 | 0.9585 ± 0.00071 | 0.979 ± 0.12 | 0.972 ± 0.0057 | 1.02 ± 0.079 | 1.04 ± 0.12
CCCc1nn(C)c2c(=O)[nH]c(-c3cc(S(=O)(=O)N4CCN(C)CC4)ccc3OCC)nc12 | 1 ± 0.067 | 0.981 ± 0.21 | 0.978 ± 0.013 | 1.02 ± 0.042 | 1.09 ± 0.028
CC(C)c1cccc(=O)c(O)c1 | 1.11 ± 0.13 | 1.07 ± 0.042 | 1.1 ± 0.021 | 1.03 ± 0.073 | 0.985 ± 0.064
COC(=O)[C@@H]1[C@H]2C[C@H]3c4[nH]c5ccccc5c4CCN3C[C@@H]2CC[C@@H]1O | 0.964 ± 0.033 | 1.08 ± 0.13 | 1.005 ± 0.0071 | 0.919 ± 0.16 | 0.9165 ± 0.0021
CCCCCCc1ccc(O)cc1O | 1.04 ± 0.061 | 1.14 ± 0.021 | 1.07 | 1.09 ± 0.014 | 1 ± 0.11
COc1cc(O)c2c(=O)cc(-c3ccc(OC)c(-c4c(O)cc(O)c5c(=O)cc(-c6ccc(O)cc6)oc45)c3)oc2c1 [GINKGETIN, K salt] | 0.994 ± 0.079 | 0.899 ± 0.04 | 0.9925 ± 0.0092 | 1.1 ± 0.15 | 1.16 ± 0.2
CC(=O)Nc1cccc(O)c1 | 0.933 ± 0.17 | 1.1 ± 0.028 | 1.03 ± 0.021 | 0.949 ± 0.14 | 0.939 ± 0.13
C/C=C1\[C@H]2C=C(C)C[C@]1(N)c1ccc(=O)[nH]c1C2 | 0.965 ± 0.064 | 0.952 ± 0.016 | 1.02 ± 0.014 | 1.1 ± 0.17 | 1 ± 0.16
CC1(C)S[C@@H]2[C@H](NC(=O)[C@H](N)c3ccccc3)C(=O)N2[C@H]1C(=O)O | 0.963 ± 0.0099 | 1.14 ± 0.13 | 0.969 ± 0.1 | 1 ± 0.083 | 0.917 ± 0.027
O=C(O)c1cc(/N=N/c2ccc(S(=O)(=O)Nc3ccccn3)cc2)ccc1O | 0.992 ± 0.0042 | 1 ± 0.078 | 1.04 ± 0.057 | 0.899 ± 0.083 | 0.837 ± 0.02
CCC1(C)CC(=O)NC1=O (stereo not given) | 0.932 ± 0.018 | 1.09 ± 0.021 | 1 ± 0.022 | 1.15 ± 0.11 | 0.865 ± 0.0092
O=C(/C=C/c1ccc(O)cc1)c1ccc(O)cc1O | 0.97 ± 0.012 | 1.03 ± 0.08 | 0.968 ± 0.0099 | 1 ± 0.15 | 0.862 ± 0.076
C/C=C(\C)C(=O)O[C@@H]1c2c(ccc3ccc(=O)oc23)OC(C)(C)[C@@H]1OC(C)=O | 0.969 ± 0.011 | 0.92 ± 0.029 | 0.926 ± 0.047 | 0.997 ± 0.075 | 1.09 ± 0.057
O=S(=O)(O)CCS | 1.01 ± 0.058 | 1.06 ± 0.014 | 1.02 ± 0.054 | 1.01 ± 0.19 | 1.1 ± 0.028
CCc1ccc2c(O)c3c(cc2c1C(=O)OC)C(=O)c1c(O)ccc(O)c1C3=O | 1.04 ± 0.093 | 1.06 ± 0.099 | 1.14 ± 0.13 | 1.04 ± 0.15 | 0.967 ± 0.029
CC[C@@H]1C(=O)N(C)c2cnc(Nc3ccc(C(=O)N[C@H]4CC[C@H](N5CCN(CC6CC6)CC5)CC4)cc3OC)nc2N1C(C)C [Volasertib] | 1 ± 0.036 | 0.666 ± 0.095 | 1.21 ± 0.078 | 0.91 ± 0.17 | 1.06 ± 0.042
Oc1cc(O)c2c(c1)O[C@H](c1ccc(O)c(O)c1)[C@@H](O)C2 | 1.03 ± 0.014 | 1.03 ± 0.076 | 1.04 ± 0.042 | 1.08 ± 0.014 | 1.15 ± 0.035
NCCCC[C@H](N[C@@H](CCc1ccccc1)C(=O)O)C(=O)N1CCC[C@H]1C(=O)O | 1.03 ± 0.05 | 1.01 ± 0.07 | 1.003 ± 0.0099 | 0.9065 ± 0.00071 | 0.827 ± 0.069
CC(C)NCC(O)COc1ccc(COCCOC(C)C)cc1 (stereo not given) | 0.948 ± 0.017 | 0.99 ± 0.0057 | 0.933 ± 0.0028 | 1.03 ± 0.042 | 0.964 ± 0.066
O=c1oc2c(O)c(O)cc3c(=O)oc4c(O)c(O)cc1c4c23 | 1.03 ± 0.028 | 1.125 ± 0.0071 | 1.11 ± 0.028 | 0.971 ± 0.055 | 1.045 ± 0.0071
Cc1ccccc1N1C(=O)c2cc(S(N)(=O)=O)c(Cl)cc2NC1C (stereo not given) | 1.06 ± 0.078 | 1.02 ± 0.035 | 1.02 | 1.03 ± 0.072 | 0.938 ± 0.19
Cc1ccc(N(CC2=NCCN2)c2cccc(O)c2)cc1 | 1.01 ± 0.042 | 0.992 ± 0.2 | 1.02 ± 0.014 | 0.92 ± 0.039 | 0.94 ± 0.044
Oc1c(I)cc(I)c2cccnc12 | 0.992 ± 0.11 | 0.931 ± 0.035 | 0.939 ± 0.016 | 0.928 ± 0.026 | 0.984 ± 0.14
